The record followed here is PubChem BioAssay AID602261 (Sanford-Burnham Center for Chemical Genomics, 2012).

As a reminder, the inhibition is the drop in the measured response relative to a control, in per cent.

“And” between values parts separate entries of the source, which are not always exact repeats. Equal values may be shown once. Among all 360,000 compounds or so, about 2,400 (0.67%) were called active. The full list was thinned out, with actives kept by preference. Values without a mark were called inactive.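 How the source made its calls: active means compounds whose normalised, plate-corrected inhibition of enzyme fluorescence in the single-dose primary screen is 50% or more; inactive means the rest.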

Sequence of Fatty acid synthase (Homo sapiens) (P49327 whole entry, looked up, the tested form may be a part): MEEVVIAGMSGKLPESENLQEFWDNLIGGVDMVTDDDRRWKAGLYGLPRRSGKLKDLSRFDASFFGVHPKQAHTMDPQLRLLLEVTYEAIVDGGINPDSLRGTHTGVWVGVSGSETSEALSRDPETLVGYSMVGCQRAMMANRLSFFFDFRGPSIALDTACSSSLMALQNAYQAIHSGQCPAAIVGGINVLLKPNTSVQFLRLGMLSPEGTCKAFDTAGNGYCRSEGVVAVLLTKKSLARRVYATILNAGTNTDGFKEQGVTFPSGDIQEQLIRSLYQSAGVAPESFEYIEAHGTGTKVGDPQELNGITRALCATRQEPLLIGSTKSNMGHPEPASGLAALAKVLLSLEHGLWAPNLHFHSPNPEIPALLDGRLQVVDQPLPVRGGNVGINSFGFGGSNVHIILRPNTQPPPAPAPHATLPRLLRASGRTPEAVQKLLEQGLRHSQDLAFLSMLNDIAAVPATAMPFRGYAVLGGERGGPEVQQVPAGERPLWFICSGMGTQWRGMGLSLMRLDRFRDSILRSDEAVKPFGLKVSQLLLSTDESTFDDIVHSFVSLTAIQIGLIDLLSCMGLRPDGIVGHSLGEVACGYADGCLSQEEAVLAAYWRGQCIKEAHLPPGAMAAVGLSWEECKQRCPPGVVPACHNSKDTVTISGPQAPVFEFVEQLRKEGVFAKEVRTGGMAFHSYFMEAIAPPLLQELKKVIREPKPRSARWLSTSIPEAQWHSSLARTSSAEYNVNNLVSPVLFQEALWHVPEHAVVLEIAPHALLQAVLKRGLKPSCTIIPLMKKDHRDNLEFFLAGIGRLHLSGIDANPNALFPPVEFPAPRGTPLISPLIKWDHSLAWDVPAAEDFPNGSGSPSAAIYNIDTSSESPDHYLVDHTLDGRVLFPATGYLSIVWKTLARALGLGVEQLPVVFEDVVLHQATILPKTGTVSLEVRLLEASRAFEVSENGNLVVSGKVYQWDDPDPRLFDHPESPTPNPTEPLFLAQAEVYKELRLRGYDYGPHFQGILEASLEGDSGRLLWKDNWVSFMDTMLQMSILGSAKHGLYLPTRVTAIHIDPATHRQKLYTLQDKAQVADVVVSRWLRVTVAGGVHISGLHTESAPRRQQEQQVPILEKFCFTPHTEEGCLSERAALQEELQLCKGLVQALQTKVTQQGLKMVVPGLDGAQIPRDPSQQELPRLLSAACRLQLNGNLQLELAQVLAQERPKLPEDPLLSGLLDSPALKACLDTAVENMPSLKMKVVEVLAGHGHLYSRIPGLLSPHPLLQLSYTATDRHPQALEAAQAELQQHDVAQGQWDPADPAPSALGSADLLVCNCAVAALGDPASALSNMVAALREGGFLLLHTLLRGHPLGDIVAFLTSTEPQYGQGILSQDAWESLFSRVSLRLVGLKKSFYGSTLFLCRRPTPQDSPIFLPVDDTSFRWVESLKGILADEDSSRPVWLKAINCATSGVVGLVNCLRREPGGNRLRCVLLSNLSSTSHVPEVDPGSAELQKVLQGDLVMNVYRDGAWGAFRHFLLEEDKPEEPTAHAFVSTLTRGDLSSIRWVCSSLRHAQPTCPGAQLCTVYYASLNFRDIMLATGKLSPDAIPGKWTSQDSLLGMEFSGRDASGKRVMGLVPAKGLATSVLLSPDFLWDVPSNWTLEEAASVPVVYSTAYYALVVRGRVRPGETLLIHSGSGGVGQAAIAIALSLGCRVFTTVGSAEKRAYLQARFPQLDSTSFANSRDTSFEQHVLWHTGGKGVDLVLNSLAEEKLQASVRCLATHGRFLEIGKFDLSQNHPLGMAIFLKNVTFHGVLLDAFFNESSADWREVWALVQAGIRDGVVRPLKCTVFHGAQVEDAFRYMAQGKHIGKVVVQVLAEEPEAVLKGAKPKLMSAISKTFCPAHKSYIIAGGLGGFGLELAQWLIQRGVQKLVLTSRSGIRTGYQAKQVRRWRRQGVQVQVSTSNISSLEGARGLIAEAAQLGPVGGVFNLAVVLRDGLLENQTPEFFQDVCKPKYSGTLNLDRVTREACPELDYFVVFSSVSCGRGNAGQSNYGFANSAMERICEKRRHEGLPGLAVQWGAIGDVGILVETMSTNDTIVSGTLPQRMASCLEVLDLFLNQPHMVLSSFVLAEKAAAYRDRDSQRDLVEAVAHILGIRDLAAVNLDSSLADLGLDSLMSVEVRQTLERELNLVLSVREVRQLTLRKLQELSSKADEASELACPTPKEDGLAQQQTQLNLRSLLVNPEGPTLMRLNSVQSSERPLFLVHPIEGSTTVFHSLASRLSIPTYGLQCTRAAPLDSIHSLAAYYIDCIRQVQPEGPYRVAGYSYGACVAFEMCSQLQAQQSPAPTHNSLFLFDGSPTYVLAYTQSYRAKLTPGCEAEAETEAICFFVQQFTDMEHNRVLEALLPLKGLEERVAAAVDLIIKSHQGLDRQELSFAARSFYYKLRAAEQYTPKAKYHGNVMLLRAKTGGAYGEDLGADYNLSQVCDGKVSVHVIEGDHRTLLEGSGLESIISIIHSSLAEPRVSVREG

This experiment concerns the target Fatty acid synthase (Homo sapiens) (UniProt P49327). Nature of the experiment: FAS thioesterase domain inhibitors, primary screen, biochemical, fluorescence intensity, uHTS (AID 602261).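 Further: 0% = DMSO with enzyme and 100% = substrate without enzyme.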 As to conditions: recombinant FAS-TE, OMFH fluorogenic substrate, fluorescence endpoint; at 15 µM; hits give high values.
As to `CCC(C)N(C(=O)CSc1ncnc2c1cnn2-c1ccccc1)C1CCS(=O)(=O)C1` (stereo not given), the inhibition is 22.1%.
For `O=C(Nc1ccc(S(=O)(=O)N2CCOCC2)cc1)C1CCN(S(=O)(=O)c2ccc(Cl)cc2)CC1`, the inhibition was 28.3%.
Consider `COc1ccc(C2Nc3ccccc3C(=O)N2c2ccc(Cl)cc2)cc1Cn1cc([N+](=O)[O-])cn1` (stereo not given), for which the inhibition is 69.9% (active).
Take `Cc1ccc(S(=O)(=O)n2cnc3ccccc32)c(C)c1`: the inhibition is -4.2%.
As to `CC1=C(C)CC2C(=O)N(c3cccc4ccccc34)C(=O)C2C1` (stereo not given), the inhibition was 7.3%.
The figure for `Cc1ccccc1-c1nc(NC(C)C)nc2cc(-c3ccccc3)sc12` is 13%.
The figure for `Nc1c(-c2cccc(Cl)c2)cnn1-c1cccc([N+](=O)[O-])c1` is 51.8% (active); for `O=C(NC(=S)NC1CCS(=O)(=O)C1)c1cccc([N+](=O)[O-])c1` (stereo not given) it is -3.5%; for `CC1CCN(C(=S)c2cccc(O)c2)CC1` it is -0.1%.
Turning to `CC(C)C[C@@H]1Cc2[nH][nH]c(=O)c2[C@H](CCc2ccccc2)O1`, the inhibition was -59.6%.
Consider `COC(=O)[C@@H](NC(=O)NCc1cccc(OC)c1)C(C)C`, for which the inhibition is -7.7%.
For the compound `COc1ccc(C(c2nnnn2Cc2cccs2)N2CCN(c3ccccc3)CC2)cc1OC` (stereo not given), the inhibition was 14.2%.
Take `COc1ccc(C2=NN(C(=O)c3ccccc3C(=O)O)C(c3ccccc3O)C2)cc1` (stereo not given): the inhibition is -6.4%.
For `O=C(/C=C/c1cccc([N+](=O)[O-])c1)OCC(=O)N1CCOCC1`, the inhibition was -3.4%.
The figure for `S=c1[nH]c2ccccc2c2ccccc12` is -0.9%.
As for `COC(=O)CCC(=O)N1CCCC(CO)(Cc2ccccc2)C1` (stereo not given), the inhibition is -5.2%.
On to `COc1ccc(NS(=O)(=O)c2ccc(N3CCN(CCO)CC3)c([N+](=O)[O-])c2)cc1`, for which the inhibition was -6.1%.
Turning to `Cc1ccc(Nc2cc(C)nc3c(C)ccc([N+](=O)[O-])c23)cc1`, the inhibition is 25%.
The figure for `CCOC(=O)CSc1nc(C)c(Oc2ccc(Cl)cc2Cl)c(=O)[nH]1` is -5.3%; for `Oc1c(Cl)cc(Cl)c(Cl)c1Cc1c(O)c(Cl)cc(Cl)c1Cl` it is 83.7% (active).
The figure for `COc1cccc(-c2sc3ccc(OC)cc3c2-c2ccc(OCCN3CCCCC3)cc2)c1` is 15.5%; for `Cc1ccc(S(=O)(=O)Nc2ccc(F)c(S(=O)(=O)N3CCOCC3)c2)cc1` it is -1%; for `Cc1ccccc1CN(c1ccc(C(=O)NCC2CCCO2)cc1)S(C)(=O)=O` (stereo not given) it is -11.4%.
`Cc1cc(C(=O)N/N=C/c2cc([N+](=O)[O-])cc(C)c2O)n[nH]1`: the inhibition was 65.7% (active).
Regarding `COCCNC(=O)CCCn1c(=O)c2ccccc2n(Cc2cccc([N+](=O)[O-])c2)c1=O`, the inhibition is 55.7% (active).
Regarding `Cc1ccc([C@@H]2CC(=O)[C@@H]3CN(S(=O)(=O)c4ccc(C)cc4)[C@H](c4ccccc4F)C[C@@H]3N2S(=O)(=O)c2ccc(Cl)cc2)cc1`, the inhibition was 12.3%.
On to `CCOC(=O)C1=C(N)N(c2ccc(C)cc2)C2=C(C(=O)CCC2)C1c1cccs1` (stereo not given), for which the inhibition is 20.7%.
The figure for `CCCn1cc(S(=O)(=O)c2ccc(C)cc2)c(=O)c2cc(OCC)ccc21` is 9.4%.
With `CCCOc1ccc(/C(O)=C2/C(=O)C(=O)N(CCN(C)C)C2c2ccc(OC)c(OC)c2)cc1` (stereo not given), the inhibition was -4.4%.
The figure for `COc1ccccc1C(=O)OCC(=O)Nc1cccc(S(=O)(=O)NC2=NCCCCC2)c1` is -6.9%; for `COc1cccc2c1CCC(NC(C)=O)C2=O` (stereo not given) it is -7.2%.
On to `CC(C)C[C@H](NC(=O)NCCc1ccc(Cl)cc1)C(=O)O`, for which the inhibition was -6.2%.
Regarding `Cc1cccc(N=C2NC(=O)/C(=C/c3cn(C)c4ccccc34)S2)c1`, the inhibition is 52.4% (active).
Take `C/C(=N/NC(=O)CC(=O)N/N=C(\C)c1ccc([N+](=O)[O-])cc1)c1ccc([N+](=O)[O-])cc1`: the inhibition is 36%.
In the case of `COc1cc(C2C(C(=O)OCCC#N)=C(C)NC3=C2S(=O)(=O)c2ccccc23)cc(OC)c1OC` (stereo not given), the inhibition was -7.7%.
Consider `Cc1cc(C(=O)OCC(=O)Nc2ccccc2Cl)c(C)o1`, for which the inhibition is 7.5%.
The figure for `CC(C)(C)NC(=O)NC(=O)COC(=O)Cc1ccc(Cl)cc1Cl` is 69.5% (active).
Regarding `COc1ccc(NC(=O)CCn2ccnc2)c(OC)c1`, the inhibition is -2.6%.
In the case of `COC(=O)CCCCC1=CCC2C(=O)C=C(O)C2C1` (stereo not given), the inhibition was -0.8%.
With `O=C(c1ccc(Cl)c([N+](=O)[O-])c1)N1CCN(c2ccccc2)CC1`, the inhibition was 53.6% (active).
As for `Cc1ccc(C(=O)N/C(=C\c2cn(C)c3ccccc23)C(=O)N2CCN(C)CC2)cc1`, the inhibition is -5%.
The figure for `Cc1cc(C)c2c(=O)n3c(nc2c1)C(CC(C)C)NC(=O)c1cc2ccccc2cc1-3` (stereo not given) is 2.3%; for `Cc1cc2c(cc1C)N(C(=O)CN1C(=O)c3ccccc3C1=O)C(C)(C)c1ssc(=S)c1-2` it is 43.2%.
Regarding `CCC1CCC/C1=N\NC(=O)c1ccc(Cl)cc1` (stereo not given), the inhibition is -4.6%.
The figure for `Cc1ccc(C2SCC(=O)N2c2ccccc2)cc1` (stereo not given) is -5.6%; for `CCc1ccc(C(=O)CSc2nnc(C)c(=O)[nH]2)cc1` it is -4.7%.
In the case of `COc1ccc(CN2[C@@H](CC(=O)O)c3cc(F)ccc3S2(=O)=O)cc1`, the inhibition is -9.9%.
Regarding `Cc1ccc([C@H]2N[C@]3(CCCN(CC4CCCCC4)C3=O)[C@H]3C(=O)N(Cc4ccccc4)C(=O)[C@@H]23)cc1`, the inhibition was 21.4%.
The figure for `COc1ccc(C(C)=O)cc1COC(=O)Cn1cnc2ccccc2c1=O` is -2.7%; for `C/C(=N\Nc1ccc([N+](=O)[O-])cc1)c1ccc(-n2nncc2C(C)(C)C)cc1` it is -16%; for `CCOc1ccc(Nc2nc(Cl)nc(N3CCN(c4ccc(OC)cc4)CC3)n2)cc1` it is 57.9% (active).
Regarding `O=C1OCCN1C(=O)[C@H]1[C@H](c2ccc(Cl)cc2)C(c2cccc(Cl)c2)=NN1c1ccc(Br)cc1`, the inhibition was 67.3% (active).
Turning to `CC(=O)c1sc(N)nc1C`, the inhibition is -11.2% and -7.8%.
As to `Cc1ccc(S(=O)(=O)/N=C(/Nc2ccccn2)c2ccc(Cl)cc2)cc1`, the inhibition is 2.1%.
The figure for `CC1(c2ccc(Cl)cc2)NC(=O)N(CC(=O)c2ccc3c(c2)OCO3)C1=O` (stereo not given) is 11.3%.
Take `C/C(=N\NC(=O)c1cccnc1)c1ccc(-n2ccnc2)cc1`: the inhibition is -10.3%.
In the case of `CCN1CCN(c2ccc([N+](=O)[O-])cc2C(=O)c2ccc(Cl)cc2)CC1`, the inhibition was 24.4%.
Take `CCCN1Cc2cccc(C(=O)Nc3ccc(S(=O)(=O)N4CCCCCC4)cc3)c2C1=O`: the inhibition is 54.7% (active).
On to `CC(=O)Nc1ccc2c3c(ccc([N+](=O)[O-])c13)CC2`, for which the inhibition is -4%.
Consider `O=S(=O)(Cc1noc(-c2ccc(OC(F)(F)F)cc2)n1)c1ccc(F)cc1`, for which the inhibition is 15.8%.
Turning to `CN1CCOC1c1ccc(C2OCCN2C)cc1` (stereo not given), the inhibition is -6.4%.
`Cc1nn(CCOc2ccc(Br)cc2)c(C)c1[N+](=O)[O-]`: the inhibition is 62.3% (active).
Regarding `Cc1ccc2c(c1)NC(=O)[C@@]1(C)[C@@H](c3ccccc3)[C@H]3COc4ccc(Cl)cc4[C@@H]3N1C2=O`, the inhibition is 15.6%.
Turning to `CC(C)[C@@H]1COC(c2cccc(C3=N[C@H](C(C)C)CO3)c2)=N1`, the inhibition is 1.1%.
The figure for `COc1ccc2c(CC(=O)NNC(=O)c3ccccc3F)coc2c1` is -5%; for `O=C(Cc1ccc(Cl)c(Cl)c1)Nc1ccc(SC(F)F)cc1` it is 66.1% (active); for `CCN1CCN(c2sc(S(C)(=O)=O)nc2S(=O)(=O)c2ccc(Cl)cc2)CC1` it is -2.8%.
`Cc1ccc(S(=O)(=O)N2CC(C)N(S(C)(=O)=O)C2)cc1` (stereo not given): the inhibition was -3.6%.
Take `COc1cc(NC(=O)C2=C(C)OCCS2)c(Cl)cc1C(=O)NCCN1CCN(C)CC1`: the inhibition was -10.2%.
As to `Cc1ccc(C2=NN(C(=O)CSc3nc(N)cc(N)n3)C(c3ccco3)C2)cc1` (stereo not given), the inhibition was 1.5%.
The figure for `O=S(=O)(Nc1cccc(-n2cnnn2)c1)c1cnc(Cl)c(Cl)c1` is 56.8% (active).
Turning to `CCC1CCCCN1CCCNC(=O)c1cc2c(Cl)nc3ccccc3c2s1` (stereo not given), the inhibition was -5.7%.
The figure for `CCC1NC(=O)c2cccnc2-n2c1nc1ccc(C)cc1c2=O` (stereo not given) is -5.4%; for `COc1cc(C2C(C(=O)c3cccs3)=C(O)C(=O)N2CCN2CCOCC2)ccc1OCCC(C)C` (stereo not given) it is 0.8%; for `O=C1[C@H]2[C@@H](c3ccc(C(F)(F)F)cc3)N[C@]3(CCCN(Cc4ccc(Br)cc4)C3=O)[C@H]2C(=O)N1Cc1ccccc1` it is 41.2%.
For the compound `CCCNC(=O)COc1coc(CN2CCN(Cc3ccccc3)CC2)cc1=O`, the inhibition is -9.4%.
As for `CC(=O)c1sc(N/N=C/c2ccc(C(C)C)cc2)nc1C`, the inhibition is 58.4% (active).
With `CC(=O)c1sc(NC(=O)C2=NN(c3ccccc3)C(=O)CC2)nc1C`, the inhibition is -6.4%.
Regarding `O=C(c1ccc2c(c1)C(=O)N(c1ccc(Cl)cc1)C2=O)N1CCN(c2ccccn2)CC1`, the inhibition is -5.5%.
In the case of `CCOc1ccc2[nH]c(=S)sc2c1`, the inhibition is -1.4%.
As to `CSc1ccccc1NC(=O)c1cnc2sc(C)cn2c1=O`, the inhibition is 4.9%.
With `COc1ccc(-c2csc3ncnc(Oc4ccc5c(C)cc(=O)oc5c4)c23)cc1`, the inhibition is -2.5%.
On to `COc1ccc(NC(=O)C2Cc3c(-c4ccc5c(c4)OCO5)ccnc3O2)cn1` (stereo not given), for which the inhibition was 1.3%.
Take `COc1ccc(S(=O)(=O)N2CCCCC2)cc1NC(=O)c1cc([N+](=O)[O-])ccc1N1CCOCC1`: the inhibition was 86.5% (active).
For `COc1ccc(CNC(=O)CCCn2nc(C)c([N+](=O)[O-])c2C)cc1`, the inhibition is 10.9%.
`CCOC1=C2CN(S(=O)(=O)c3ccc(C)cc3)[C@H](c3cccs3)C[C@H]2[C@H]2C(=O)N(c3ccccc3)C(=O)[C@H]2C1`: the inhibition is 58% (active).
The figure for `CCCCc1nc2cc(C(=O)NCCc3cnn(C)c3)ccc2o1` is -2.8%.
`Cc1cc(C(=O)COc2ccccc2[N+](=O)[O-])c(C)n1-c1cccc(S(=O)(=O)N2CCOCC2)c1`: the inhibition is 58.7% (active).
As to `NS(=O)(=O)c1cccc(NC(=O)COC(=O)c2cc([N+](=O)[O-])ccc2N2CCCC2)c1`, the inhibition was 26.9%.
For `COc1ccc(NC(=O)CN2C(=O)CSc3ccc(S(=O)(=O)N4CCC(C)CC4)cc32)cc1`, the inhibition is 42.2%.
